# From the antibiotic and cytotoxicity screens of Wong et al. (2023)
# In all, about 39,000 compounds went through this assay and about 3,300 (8.5%) were called active. This excerpt belongs to a sample that is enriched for actives.
# Tested on: HepG2
# Test: cytotoxicity call (relative viability < 0.9)
# Conditions: 10 µM
row,Compound,cytotoxicity call
1,Cc1noc(C)c1S(=O)(=O)Nc1ccc2c(c1)C(=O)N([C@H](C)CO)C[C@H](C)[C@H](CN(C)S(C)(=O)=O)OCCCC[C@@H](C)O2,inactive
2,C[C@H](CO)N1C[C@H](C)[C@@H](CN(C)S(=O)(=O)c2ccc(Cl)cc2)Oc2ccc(NC(=O)Cn3cnnn3)cc2C1=O,inactive
3,CN1CCN(C(=O)C[C@@H]2CC[C@H]3[C@@H](COC[C@H](O)CN3Cc3ccc(Oc4ccccc4)cc3)O2)CC1,inactive
4,O=C1N(Cc2ccccc2)Cc2ccccc2C[C@@]12N=C(c1ccc(OCCCO)cc1)O[C@H]2c1ccccc1,active
5,O=C(O)CNC(=O)c1cc2ccccc2[nH]1,inactive
6,C[C@H]1CN([C@@H](C)CO)C(=O)Cc2cc(NC(=O)Nc3ccc(C(F)(F)F)cc3)ccc2O[C@H]1CN(C)Cc1ccccc1,active
7,Cl.O=C1CN2Cc3c(ccc(Cl)c3Cl)N=C2N1,active
8,CO[C@@H]1[C@H](O[P@@](=O)(S)OC[C@H]2O[C@@H](n3cnc4c(N)ncnc43)C[C@@H]2O)[C@@H](CO)O[C@H]1n1ccc(=O)[nH]c1=O,active
9,COc1ccc(S(=O)(=O)Nc2ccc3c(c2)CC(=O)N([C@H](C)CO)C[C@H](C)[C@@H](CN(C)C(=O)Nc2c(C)noc2C)O3)cc1,inactive
10,c1cnc2nccn2c1,inactive
11,C[C@@H]1CN([C@H](C)CO)C(=O)c2cc(NC(=O)C3CCCCC3)ccc2O[C@@H]1CN(C)Cc1ccc(-c2ccccc2)cc1,active
12,Cc1noc(C)c1S(=O)(=O)Nc1ccc2c(c1)C(=O)N([C@@H](C)CO)C[C@@H](C)[C@@H](CN(C)C(=O)Nc1ccc(C(F)(F)F)cc1)OCCCC[C@@H](C)O2,inactive
13,C[C@@H]1CN([C@H](C)CO)C(=O)c2ccccc2-c2ccccc2CO[C@H]1CN(C)C(=O)Nc1ccc(-c2ccccc2)cc1,active
14,C[C@@H]1CCCCO[C@H](CN(C)C)[C@@H](C)CN([C@H](C)CO)C(=O)c2cc(NC(=O)Nc3cccc4ccccc34)ccc2O1,inactive
15,O=C(N[C@@H](c1ccc(F)cc1)c1ccc2ccccc2n1)C1CCN(CCOc2ccc(F)cc2)CC1,active
16,C[C@@H]1CCCCO[C@@H](CN(C)C(=O)Nc2ccc3c(c2)OCO3)[C@@H](C)CN([C@H](C)CO)C(=O)c2cc(NC(=O)Nc3cccc4ccccc34)ccc2O1,inactive
17,N#C/C(=C\c1cccs1)c1csc2ccc(Cl)cc12,inactive
18,CO[C@@H]1CN(C)C(=O)c2ccc(NC(=O)C3CC3)cc2OC[C@H](C)N(C(=O)C2CCOCC2)C[C@H]1C,inactive
19,C[C@@H]1CN([C@@H](C)CO)C(=O)c2ccccc2-c2ccccc2CO[C@@H]1CN(C)Cc1ccc(-c2ccccc2)cc1,inactive
20,c1ccc(CN(CC2=NCCN2)c2ccccc2)cc1,inactive

row,Compound,cytotoxicity call
1,C[C@H]1CN([C@@H](C)CO)C(=O)c2cccc(NC(=O)c3ccncc3)c2O[C@H]1CN(C)Cc1ccc(-c2ccccc2)cc1,inactive
2,Cc1ccc(S(=O)(=O)Nc2ccc3c(c2)C(=O)N([C@@H](C)CO)C[C@H](C)[C@@H](CN(C)Cc2ccc(C(F)(F)F)cc2)OCCCC[C@@H](C)O3)cc1,active
3,C[C@H]1CCCCO[C@H](CN(C)C(=O)NC2CCCCC2)[C@@H](C)CN([C@@H](C)CO)C(=O)c2cc(NC(=O)C3CCCCC3)ccc2O1,inactive
4,COc1ccc(NC(=O)Nc2cccc3c2O[C@H](CN(C)Cc2ccc(Oc4ccccc4)cc2)[C@@H](C)CN([C@H](C)CO)C3=O)cc1,inactive
5,COc1ccc(NC(=O)N(C)C[C@@H]2Oc3ccc(NS(C)(=O)=O)cc3C(=O)N([C@H](C)CO)C[C@H]2C)cc1,inactive
6,C[C@@H]1CCCCO[C@H](CN(C)Cc2ccncc2)[C@H](C)CN([C@@H](C)CO)C(=O)c2cc(NC(=O)Cc3ccccc3)ccc2O1,inactive
7,C[C@@H]1CCCCO[C@@H](CN(C)Cc2ccc(Cl)c(Cl)c2)[C@@H](C)CN([C@H](C)CO)C(=O)c2cc(NS(=O)(=O)c3ccc(Cl)cc3)ccc2O1,inactive
8,CNC[C@@H]1OCCCC[C@@H](C)Oc2ccc(NS(=O)(=O)c3cn(C)cn3)cc2C(=O)N([C@H](C)CO)C[C@@H]1C,inactive
9,CC(C)(C)S(=O)N1Cc2cc(C(=O)Nc3ccc(-c4ccccc4)cc3)nc(-c3cccc(-c4cccc(F)c4)c3)c2[C@@H]1CCO (some centres not stated),active
10,C[C@@H]1CCCCO[C@H](CN(C)C(=O)Cc2ccccc2)[C@@H](C)CN([C@@H](C)CO)C(=O)c2cc(NC(=O)c3ccccc3)ccc2O1,inactive
11,C#CC1(O)CCC2C3CCC4=CC(=O)CCC4C3CCC21CC (configuration not stated),inactive
12,COc1ccc2c3c(ccc2c1)-c1[nH]c2ccccc2c1CC3,inactive
13,O=C(C[C@@H]1CC[C@H](NC(=O)Nc2ccc3c(c2)OCO3)[C@@H](CO)O1)NCCCN1CCOCC1,inactive
14,C[C@H]1CN([C@@H](C)CO)C(=O)Cc2cc(NS(=O)(=O)c3cccs3)ccc2O[C@H]1CN(C)Cc1ccncc1,inactive
15,O=S1(=O)CO[C@@H](c2ccccc2)CN1,inactive
16,CCCNc1nc(Nc2ccc(C#N)cc2)ncc1C#CCCCNC(=O)[C@H](C)N(C)C(=O)/C=C/CN(C)C,active
17,C[C@@H]1CN([C@H](C)CO)C(=O)Cc2cc(NC(=O)CCC(F)(F)F)ccc2O[C@@H]1CN(C)Cc1ccc(C(F)(F)F)cc1,inactive
18,C[C@@H]1CN([C@H](C)CO)C(=O)c2cc(NC(=O)Cc3cn(C)c4ccccc34)ccc2O[C@@H]1CN(C)S(C)(=O)=O,inactive
19,C[C@@H]1CN([C@@H](C)CO)C(=O)Cc2cc(NC(=O)Cc3ccccc3)ccc2O[C@H]1CN(C)C(=O)Nc1ccc(C(F)(F)F)cc1,inactive
20,C[C@@H]1CCCCO[C@@H](CN(C)C(=O)Nc2ccc(F)cc2)[C@@H](C)CN([C@H](C)CO)C(=O)c2cc(NC(=O)Cc3ccccc3)ccc2O1,inactive
